Screens deposited in PubChem BioAssay by National Center for Advancing Translational Sciences (NCATS).
The list is not random: actives were taken first. Their share in the collection is about 11%.
JMJD2A Tudor = qHTS Assay for Inhibitors of JMJD2A-Tudor Domain; Potency, µM (titrated, usually from 114 µM), actives largely listed as inhibitors; Lysine-specific demethylase 4A (Homo sapiens), O75164; actives 4.4% (n = 390,000); AlphaScreen JMJD2A-Tudor / H3K4me3 peptide binding; note: nearly all actives have a fitted effect of over 50% in size
L3MBTL1 inh = qHTS Assay for the Inhibitors of L3MBTL1 | Lethal(3)malignant brain tumor-like protein 1 (Homo sapiens), Q9Y468 | AlphaScreen L3MBTL1–H3K9me1 peptide binding | Potency, µM (series often up to 57.1 µM), usual class: inhibitors | actives 0.66% (n = 230,000) | AID 485360, 2010; note: nearly all actives have a fitted effect of over 60% in size
Target sequence (Q9Y468 whole entry, looked up): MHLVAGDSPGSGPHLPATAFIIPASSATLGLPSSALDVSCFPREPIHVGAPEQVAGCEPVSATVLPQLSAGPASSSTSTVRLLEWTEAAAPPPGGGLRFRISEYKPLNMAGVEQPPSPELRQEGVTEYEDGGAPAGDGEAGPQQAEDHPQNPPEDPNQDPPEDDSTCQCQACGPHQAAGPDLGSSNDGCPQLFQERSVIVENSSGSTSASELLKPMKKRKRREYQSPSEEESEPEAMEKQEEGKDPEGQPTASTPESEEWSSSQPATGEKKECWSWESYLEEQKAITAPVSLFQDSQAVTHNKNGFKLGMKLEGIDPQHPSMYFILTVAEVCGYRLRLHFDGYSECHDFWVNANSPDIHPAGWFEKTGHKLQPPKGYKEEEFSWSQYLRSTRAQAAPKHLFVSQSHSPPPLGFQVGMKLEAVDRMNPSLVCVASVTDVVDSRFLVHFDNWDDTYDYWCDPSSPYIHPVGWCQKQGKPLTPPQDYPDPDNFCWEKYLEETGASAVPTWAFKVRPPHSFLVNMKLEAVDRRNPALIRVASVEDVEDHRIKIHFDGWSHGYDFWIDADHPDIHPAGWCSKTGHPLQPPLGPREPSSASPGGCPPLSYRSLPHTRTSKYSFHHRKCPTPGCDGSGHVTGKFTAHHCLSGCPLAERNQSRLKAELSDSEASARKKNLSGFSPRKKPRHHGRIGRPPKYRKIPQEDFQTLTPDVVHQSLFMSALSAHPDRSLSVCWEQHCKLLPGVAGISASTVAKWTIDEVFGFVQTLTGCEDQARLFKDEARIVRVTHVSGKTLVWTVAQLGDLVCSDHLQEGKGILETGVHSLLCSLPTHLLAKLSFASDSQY
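AlphaScreen assay: L3MBTL1 (50 nM final) was preincubated 30 min at room temperature with biotinylated H3(1-15)K9me1 peptide (75 nM final), then 30 min with library compounds; streptavidin donor and nickel chelate acceptor beads (10 ug/mL final) added, 30 min dark.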
HP1b binding inh = HTS for Inhibitors of HP1-beta Chromodomain Interactions with Methylated Histone Tails; Chromobox protein homolog 1 (Homo sapiens), P83916; AlphaScreen HP1-beta / biotin-H3K9me3 peptide binding; Potency, µM (top dose mostly 114 µM), actives largely listed as inhibitors; actives 0.56% (n = 390,000); note: nearly all actives have a fitted effect of over 70% in size
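AlphaScreen: HP1-beta (50 nM) preformed 30 min with biotin-H3(1-18)K9me3 peptide (50 nM) in PBS pH 7.4, 0.01% Tween-20. Compound added for 30 min at RT, then streptavidin donor/nickel chelate acceptor beads (10 ug/mL) for 30 min.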
G9a inh = qHTS Assay for Inhibitors of Histone Lysine Methyltransferase G9a; G9a H3K9 monomethylation, AlphaScreen, 2 h; Potency, µM (highest dose often 102 µM), most hits filed as inhibitors; actives 8.8% (n = 350,000); note: nearly all actives have a fitted effect of over 75% in size
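Compounds were preincubated with 20 nM G9a for 15 min, after which biotinylated H3K9 peptide (500 nM) and SAM (20 uM) started a 2 h room-temperature reaction. Monomethylated product was quantified by antibody-based AlphaScreen chemiluminescence.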
BAZ2B inh = qHTS Assay for Inhibitors of BAZ2B. Potency, µM (highest dose often 114 µM), most hits filed as inhibitors. actives 4.4% (n = 360,000). Bromodomain adjacent to zinc finger domain protein 2B (Homo sapiens), Q9UIF8. AID 504333, 2011. AlphaScreen BAZ2B-H3K14Ac peptide displacement; note: nearly all actives have a fitted effect of over 60% in size
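AlphaScreen luminescence quantifies BAZ2B engagement of H3K14Ac peptide; the protein and biotinylated peptide are both at 50 nM final, buffer PBS pH 7.4 with 0.01% Tween-20, all steps at room temperature.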
Large screens that a line does not name were inactive; ! = not active in a repeat. Calls come from the whole dose curve; as a rule, active = well fitted inhibition curve with a large enough effect; inconclusive = small, poorly fitted or top-dose-only effect; inactive = no such curve, though single readings can be large or run the other way.

CCC(Sc1ncccc1C(=O)O)C(=O)N1CCOCC1 (centres undefined)	JMJD2A Tudor 5.6µM, G9a inh inconclusive, BAZ2B inh inconclusive
CCCCC(=O)Nc1ccc(C(=O)NNC(=S)NC(=O)c2ccco2)cc1	G9a inh 25µM (no result: L3MBTL1 inh)
Cc1ccc(S(=O)(=O)N2CCOCC2)cc1NC(=O)CNCC1CCCCC1	JMJD2A Tudor 4µM, G9a inh 10µM (no result: BAZ2B inh)
COc1ccc(Cl)cc1NC(=O)CCn1nc(C)cc1C	JMJD2A Tudor inconclusive, BAZ2B inh 71µM (no result: L3MBTL1 inh)
O=C(COc1cccc(C(F)(F)F)c1)NNC(=O)Cn1c(=O)cnc2ccccc21	none
CCN(CC)C1CC(=O)N(c2cccc(C)c2)C1=O (centres undefined)	G9a inh 11µM (no result: JMJD2A Tudor, HP1b binding inh)
COc1ccc2cc(/C=C/C(=O)N3CCN(CC(=O)N4CCCCCC4)CC3)ccc2c1	G9a inh 70.8µM (no result: L3MBTL1 inh)
COc1ccc(NC(=O)CC2C(=O)N(c3ccc(C)cc3)C(=O)N2Cc2cccnc2)cc1 (centres undefined)	none (no result: L3MBTL1 inh)
COC(=O)Cn1cccc1C(=O)c1ccccc1	none
Fc1ccc(-c2n[nH]c(=S)n2-c2ccc3c(c2)OCCO3)cc1	JMJD2A Tudor 2.82µM, HP1b binding inh inconclusive (no result: G9a inh)
O=C(C1=C(O)C(=O)N(Cc2ccco2)C1c1cccnc1)c1cc2ccccc2o1 (centres undefined)	JMJD2A Tudor inconclusive, G9a inh inconclusive (no result: L3MBTL1 inh)
COc1ccc(CNC(=O)c2cc(-c3ccc(C)c(C)c3)n[nH]2)cc1	none (no result: L3MBTL1 inh)
Cc1cccc([N+](=O)[O-])c1NC(=O)COC(=O)C1CC2CCCC(C1)C2=O (centres undefined)	none
CCn1c(/C=C/N(C(C)=O)c2ccccc2)[n+](CCCS(=O)(=O)[O-])c2cc(Cl)c(Cl)cc21	none
N#Cc1ccc(N=c2ssnc2Cl)cc1	JMJD2A Tudor 22µM, HP1b binding inh 7.1µM, G9a inh inconclusive, BAZ2B inh 35µM
O=C(CC1C(=O)NCCN1Cc1cccc(Oc2ccccc2)c1)NCCc1cnccn1 (centres undefined)	none (no result: G9a inh)
CCOC(=O)N1CCC(=NNc2nc(C)cc(=O)[nH]2)CC1	G9a inh 39.8µM (no result: L3MBTL1 inh)
O=C(OCC#CCSc1nnc(-c2cccc3ccccc23)o1)c1ccsc1	none (no result: L3MBTL1 inh, HP1b binding inh, G9a inh, BAZ2B inh)
O=C(O)CCCN1C(=O)/C(=C\C(Cl)=C\c2ccccc2)SC1=S	JMJD2A Tudor 50µM, HP1b binding inh inconclusive, G9a inh 14µM, BAZ2B inh 50µM (no result: L3MBTL1 inh)
Cc1ccc(NC(=O)CN(C)S(=O)(=O)c2ccc3c(c2)n(C)c(=O)c(=O)n3C)cc1C	none (no result: L3MBTL1 inh)
CCc1ccc(NC(=O)COC(=O)CN2C(=O)COc3ccccc32)cc1	none (no result: L3MBTL1 inh)
Cc1ccc(-n2c(C)c(C)c3c(N)ncnc32)cc1	G9a inh inconclusive (no result: L3MBTL1 inh)
Cc1occc1C(=O)Nc1nn[nH]n1	JMJD2A Tudor 44.7µM, G9a inh 44.7µM, BAZ2B inh inconclusive (no result: L3MBTL1 inh)
O=C(Nc1cccc(F)c1)N1CCCC2(CCNCC2)C1	none (no result: JMJD2A Tudor, L3MBTL1 inh, HP1b binding inh, BAZ2B inh)
NS(=O)(=O)c1ccc2nc(NC(=O)Nc3ccc(F)cc3)sc2c1	G9a inh 50µM (no result: L3MBTL1 inh)
COc1cc2ccccc2cc1C(=O)NC(=S)Nc1cccc(C(=O)O)c1	G9a inh inconclusive, BAZ2B inh 79µM
CCCOc1ccc(N2C(=O)CC(SC(=NCC)NCC)C2=O)cc1 (centres undefined)	none
Fc1ccc2nc(Nc3ccccc3)sc2c1	none
Cc1cc(C)cc(N2C(=O)CC(Sc3nnnn3-c3ccccc3)C2=O)c1 (centres undefined)	BAZ2B inh inconclusive
O=C(/C=C/c1ccco1)Nc1ccc(Oc2ccc(Cl)cc2)cc1	BAZ2B inh inconclusive
NCCC(=O)Nc1cccc(-c2nn3c(=O)cc(N4CCNCC4)nc3s2)c1	none (no result: L3MBTL1 inh, HP1b binding inh, G9a inh, BAZ2B inh)
CCn1c(SCC(=O)Nc2nccs2)nnc1-c1ccc(S(=O)(=O)N2CCCCCC2)cc1	none (no result: L3MBTL1 inh)
C#CCOCCOCCOCCNc1nc(N2CCN(C(=O)[C@H](CCC(=O)O)n3cc(C(N)CC(C)C)nn3)CC2)nc(N2CCN(C(=O)[C@H](Cc3ccc(O)cc3)n3cc(C(N)[C@H](C)CC)nn3)CC2)n1 (some centres undefined)	BAZ2B inh 32µM (no result: JMJD2A Tudor, HP1b binding inh)
CC(C)CC(=O)NC(NC(=S)Nc1cccc2cccnc12)C(Cl)(Cl)Cl (centres undefined)	G9a inh inconclusive
CCCCOc1ccc2c(c1)C(=O)c1cc(O)ccc1-2	JMJD2A Tudor 28µM, L3MBTL1 inh inconclusive, HP1b binding inh 45µM, G9a inh 32µM, BAZ2B inh 35µM
O=C(NCCCN1CCN(c2ccccc2F)CC1)c1ccc2nc(CCc3ccccc3)oc2c1	JMJD2A Tudor inconclusive, BAZ2B inh inconclusive (no result: L3MBTL1 inh)
S=C(c1ccc(-c2cccc(Cl)c2)o1)N1CCCCC1	JMJD2A Tudor 28.2µM, HP1b binding inh inconclusive, G9a inh 11.2µM, BAZ2B inh 31.6µM (no result: L3MBTL1 inh)
CN1C(=O)C(Cc2cnc[nH]2)NC1=S (centres undefined)	G9a inh 28µM (no result: L3MBTL1 inh)
CC(=O)Nc1ccc(N/C(C)=C/C(=O)c2cccnc2)cc1	none
Cc1ccc(-c2c[n+](CC(=O)Nc3nc(-c4ccc(F)cc4)cs3)c3n2CCC3)cc1	G9a inh 45µM
COc1ccc(OC)c(NC(=O)c2nc(S(=O)(=O)Cc3ccccc3)ncc2Cl)c1	G9a inh 35µM (no result: L3MBTL1 inh)
Oc1cc2ccccc2cc1-c1n[nH]c(=S)o1	G9a inh 4µM, BAZ2B inh inconclusive
COc1cccc(C(=O)CSc2nnc(CNS(=O)(=O)c3ccc(C)cc3)n2C)c1	JMJD2A Tudor 20µM, HP1b binding inh inconclusive, G9a inh 3.16µM (no result: L3MBTL1 inh)
CC(=O)C1=C(O)C(=O)N(c2cccc(C(=O)O)c2)C1c1ccc(F)cc1 (centres undefined)	JMJD2A Tudor inconclusive, G9a inh 25.1µM, BAZ2B inh inconclusive
Cc1cc2c(s1)c1cnn(Cc3ccc(C(C)(C)C)cc3)c(=O)c1n2C	none (no result: L3MBTL1 inh, HP1b binding inh, G9a inh, BAZ2B inh)
O=C(O)CCN1C(=O)/C(=C/c2ccc(-c3nc4ccccc4s3)o2)SC1=S	JMJD2A Tudor 6.3µM, HP1b binding inh inconclusive, G9a inh inconclusive, BAZ2B inh 3.5µM
O=C1NN=COc2ccccc21	BAZ2B inh 56µM
OC(CNCC1COc2ccccc2O1)COCc1cccs1 (centres undefined)	JMJD2A Tudor 1.6µM, G9a inh 8.9µM, BAZ2B inh 89µM
